# Laboratory results from PubChem BioAssay (NCI).
# The panel holds about 79,000 compounds, 15% with a hit somewhere; the sample as a whole holds those more often. Unmarked numbers belong to inactive results. Active and inactive are the calls of the source. Cut-off read from the data, not from the text of the source: active = growth inhibition above about 70%; inactive = the rest.
# Experiments:
# [1] = NCI Yeast Anticancer Drug Screen. Data for the rad52 strain (AID 147);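 note: 0% = growth of vehicle-treated control cultures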; details: S. cerevisiae rad52 mutant growth inhibition, stronger effect = higher value
# How it was run: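 Genetically altered yeast (DNA damage repair defect) treated with compound; inhibition calculated relative to vehicle.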
# [2] = NCI Yeast Anticancer Drug Screen. Data for the wt1 strain (AID 149);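 note: 0% = growth of vehicle-treated wt1 cultures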; details: S. cerevisiae wt1 strain (SPY 50644) growth inhibition, stronger effect = higher value
# How it was run: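 The wt1 strain was treated with compounds, and growth was compared with vehicle-treated cultures to give inhibition.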
# [3] = NCI Yeast Anticancer Drug Screen. Data for the rad50EPP+ strain (AID 151);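 note: 0% = growth of vehicle-treated control cultures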; details: S. cerevisiae rad50 mutant strain, stronger effect = higher value
# How it was run: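 Strain rad50EPP+; compound exposure; % growth inhibition vs vehicle.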
# [4] = NCI Yeast Anticancer Drug Screen. Data for the rad50 strain (AID 155);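 note: 0% = growth of vehicle-only cultures of the same strain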; details: S. cerevisiae rad50 strain growth inhibition, stronger effect = higher value
# How it was run: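 Cells are treated with compound, grown, and their growth is then scored against vehicle-only cultures of the same repair-deficient yeast strain.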
# [5] = NCI Yeast Anticancer Drug Screen. Data for the mec2-1 strain (AID 157); details: S. cerevisiae mec2-1 strain, stronger effect = higher value
# How it was run: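 Cells of the genetically defined mec2-1 yeast strain are incubated with test compound. Inhibition of growth is calculated against vehicle-treated controls.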
# [6] = NCI Yeast Anticancer Drug Screen. Data for the rad14 strain (AID 159);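 note: 0% = growth of vehicle-treated control cultures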; details: S. cerevisiae rad14 strain growth inhibition, stronger effect = higher value
# How it was run: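 Readout: yeast growth inhibition, referenced to vehicle-only cultures. Strain bears a defined alteration in DNA damage repair.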
# [7] = NCI Yeast Anticancer Drug Screen. Data for the sgs1 mgt1 strain (AID 161);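 note: 0% = growth of cultures given vehicle only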; details: S. cerevisiae sgs1 mgt1 strain, stronger effect = higher value
# How it was run: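 Test agents were incubated with a DNA-repair-mutant yeast strain. Growth was then read and compared against vehicle-treated controls.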
# [8] = NCI Yeast Anticancer Drug Screen. Data for the CLN2oe strain (AID 163);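 note: 0% = growth of vehicle-only control cultures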; details: S. cerevisiae CLN2oe strain, stronger effect = higher value
# How it was run: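 Strain altered in cell-cycle control, incubated with compound; growth compared to solvent-treated controls.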
# [9] = NCI Yeast Anticancer Drug Screen. Data for the cln2 rad14 strain (AID 165);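 note: 0% = growth equal to vehicle treated cultures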; details: S. cerevisiae cln2 rad14 strain, stronger effect = higher value
# How it was run: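 The screen exposed genetically defined yeast (cln2 rad14) to test compounds and scored growth inhibition relative to vehicle-treated controls.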
# [10] = NCI Yeast Anticancer Drug Screen. Data for the bub3 strain (AID 167); details: S. cerevisiae bub3 mutant strain, stronger effect = higher value
# How it was run: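 Part of a panel of yeast mutants defective in DNA damage repair or cell cycle regulation. Each strain is grown with compound, and inhibition is calculated relative to solvent-treated cultures.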
# [11] = NCI Yeast Anticancer Drug Screen. Data for the wt2 strain (AID 169);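 note: 0% = growth of vehicle-treated yeast cultures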; details: S. cerevisiae wt2 strain growth inhibition, stronger effect = higher value
# How it was run: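 Steps: yeast strain treated with compound; growth recorded; inhibition calculated relative to cultures given vehicle alone.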
# [12] = NCI Yeast Anticancer Drug Screen. Data for the mlh1 strain (AID 171);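 note: 0% = growth of vehicle-treated control cultures of the same strain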; details: S. cerevisiae mlh1 strain growth inhibition, stronger effect = higher value
# How it was run: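 Yeast screen: mutant strain plus compound, growth scored against vehicle control wells.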
# [13] = NCI Yeast Anticancer Drug Screen. Data for the sgs1 strain (AID 173);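 note: 0% = growth of vehicle-only control cultures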; details: S. cerevisiae sgs1 mutant, stronger effect = higher value
# How it was run: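 Inhibition of yeast growth served as the measure. The mutant strain was treated with each compound, and growth was normalised to cultures receiving vehicle alone.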
# [14] = NCI Yeast Anticancer Drug Screen. Data for the mlh1 rad18 strain (AID 175); details: S. cerevisiae mlh1 rad18 strain growth inhibition, stronger effect = higher value
# How it was run: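 Compound-treated yeast growth, normalised to vehicle controls. Strain bears defined DNA repair mutations.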
# [15] = NCI Yeast Anticancer Drug Screen. Data for the rad18 strain (AID 177); details: S. cerevisiae rad18 mutant growth inhibition, stronger effect = higher value
# How it was run: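 Inhibition values reflect reduced yeast growth compared with vehicle-treated controls, using a strain engineered with a DNA damage repair defect.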
# [16] = at 5.0 µM (retest, dose inferred, filed as 0.5)
# [17] = at 50.0 µM (retest, dose inferred, filed as 5.0)
smiles,measurement,setting,value
CC(=O)/C(=C\c1ccc(Cl)c(Cl)c1)C(=O)C(C)CN(C)C (stereo not drawn),growth inhibition,[1]; at 1.2 µM,19%
same,growth inhibition,[1]; at 3.7 µM,21%
same,growth inhibition,[1]; at 11.0 µM,33%
same,growth inhibition,[1]; at 33.0 µM,52%
same,growth inhibition,[1]; at 100.0 µM,91% (active)
same,growth inhibition,[2]; at 1.2 µM,-12%
same,growth inhibition,[2]; at 3.7 µM,-13%
same,growth inhibition,[2]; at 11.0 µM,-12%
same,growth inhibition,[2]; at 33.0 µM,10%
same,growth inhibition,[2]; at 100.0 µM,90% (active)
same,growth inhibition,[3]; at 1.2 µM,7%
same,growth inhibition,[3]; at 3.7 µM,7%
same,growth inhibition,[3]; at 11.0 µM,3%
same,growth inhibition,[3]; at 33.0 µM,37%
same,growth inhibition,[3]; at 100.0 µM,90% (active)
same,growth inhibition,[4]; at 1.2 µM,26%
same,growth inhibition,[4]; at 3.7 µM,22%
same,growth inhibition,[4]; [16],14%
same,growth inhibition,[4]; at 11.0 µM,18%
same,growth inhibition,[4]; at 33.0 µM,62%
same,growth inhibition,[4]; [17],36%
same,growth inhibition,[4]; at 50.0 µM,64.4%
same,growth inhibition,[4]; at 100.0 µM,91% (active)
same,growth inhibition,[5]; at 1.2 µM,19%
same,growth inhibition,[5]; at 3.7 µM,29%
same,growth inhibition,[5]; [16],9%
same,growth inhibition,[5]; at 11.0 µM,38%
same,growth inhibition,[5]; at 33.0 µM,51%
same,growth inhibition,[5]; [17],76% (active)
same,growth inhibition,[5]; at 50.0 µM,87.5% (active)
same,growth inhibition,[5]; at 100.0 µM,93% (active)
same,growth inhibition,[6]; at 1.2 µM,-3%
same,growth inhibition,[6]; at 3.7 µM,2%
same,growth inhibition,[6]; at 11.0 µM,-8%
same,growth inhibition,[6]; at 33.0 µM,22%
same,growth inhibition,[6]; at 100.0 µM,92% (active)
same,growth inhibition,[7]; [16],-8%
same,growth inhibition,[7]; [17],97% (active)
same,growth inhibition,[7]; at 50.0 µM,85.7% (active)
same,growth inhibition,[8]; at 1.2 µM,8%
same,growth inhibition,[8]; at 3.7 µM,-2%
same,growth inhibition,[8]; at 11.0 µM,17%
same,growth inhibition,[8]; at 33.0 µM,44%
same,growth inhibition,[8]; at 100.0 µM,81% (active)
same,growth inhibition,[9]; [16],-1%
same,growth inhibition,[9]; [17],93% (active)
same,growth inhibition,[9]; at 50.0 µM,81.2% (active)
same,growth inhibition,[10]; at 1.2 µM,7%
same,growth inhibition,[10]; at 3.7 µM,-1%
same,growth inhibition,[10]; [16],12%
same,growth inhibition,[10]; at 11.0 µM,11%
same,growth inhibition,[10]; at 33.0 µM,53%
same,growth inhibition,[10]; [17],96% (active)
same,growth inhibition,[10]; at 50.0 µM,82.8% (active)
same,growth inhibition,[10]; at 100.0 µM,93% (active)
same,growth inhibition,[11]; at 1.2 µM,-12%
same,growth inhibition,[11]; at 3.7 µM,-6%
same,growth inhibition,[11]; at 11.0 µM,-1%
same,growth inhibition,[11]; at 33.0 µM,88% (active)
same,growth inhibition,[11]; at 100.0 µM,98% (active)
same,growth inhibition,[12]; at 1.2 µM,6%
same,growth inhibition,[12]; at 3.7 µM,-2%
same,growth inhibition,[12]; at 11.0 µM,10%
same,growth inhibition,[12]; at 33.0 µM,46%
same,growth inhibition,[12]; at 100.0 µM,93% (active)
same,growth inhibition,[13]; at 1.2 µM,40%
same,growth inhibition,[13]; at 3.7 µM,48%
same,growth inhibition,[13]; at 11.0 µM,64%
same,growth inhibition,[13]; at 33.0 µM,76% (active)
same,growth inhibition,[13]; at 100.0 µM,97% (active)
same,growth inhibition,[14]; [16],16%
same,growth inhibition,[14]; [17],97% (active)
same,growth inhibition,[14]; at 50.0 µM,90.3% (active)
same,growth inhibition,[15]; at 1.2 µM,26%
same,growth inhibition,[15]; at 3.7 µM,30%
same,growth inhibition,[15]; at 11.0 µM,55%
same,growth inhibition,[15]; at 33.0 µM,82% (active)
same,growth inhibition,[15]; at 100.0 µM,93% (active)
O=C(O)C1CCCCC1c1c2ccc(=O)cc-2oc2cc(O)ccc12 (stereo not drawn),growth inhibition,[1]; at 1.2 µM,2%
same,growth inhibition,[1]; at 3.7 µM,-3%
same,growth inhibition,[1]; at 11.0 µM,1%
same,growth inhibition,[1]; at 33.0 µM,39%
same,growth inhibition,[1]; at 100.0 µM,93% (active)
same,growth inhibition,[2]; at 1.2 µM,-24%
same,growth inhibition,[2]; at 3.7 µM,-19%
same,growth inhibition,[2]; at 11.0 µM,-21%
same,growth inhibition,[2]; at 33.0 µM,12%
same,growth inhibition,[2]; at 100.0 µM,91% (active)
same,growth inhibition,[3]; at 1.2 µM,11%
same,growth inhibition,[3]; at 3.7 µM,16%
same,growth inhibition,[3]; at 11.0 µM,16%
same,growth inhibition,[3]; at 33.0 µM,22%
same,growth inhibition,[3]; at 100.0 µM,38%
same,growth inhibition,[4]; at 1.2 µM,16%
same,growth inhibition,[4]; at 3.7 µM,19%
same,growth inhibition,[4]; [16],52%
same,growth inhibition,[4]; at 11.0 µM,9%
same,growth inhibition,[4]; at 33.0 µM,28%
same,growth inhibition,[4]; [17],95% (active)
same,growth inhibition,[4]; at 50.0 µM,86.3% (active)
same,growth inhibition,[4]; at 100.0 µM,90% (active)
same,growth inhibition,[5]; at 1.2 µM,-3%
same,growth inhibition,[5]; at 3.7 µM,-1%
same,growth inhibition,[5]; [16],59%
same,growth inhibition,[5]; at 11.0 µM,3%
same,growth inhibition,[5]; at 33.0 µM,17%
same,growth inhibition,[5]; [17],94% (active)
same,growth inhibition,[5]; at 50.0 µM,86.8% (active)
same,growth inhibition,[5]; at 100.0 µM,92% (active)
same,growth inhibition,[6]; at 1.2 µM,-21%
same,growth inhibition,[6]; at 3.7 µM,-20%
same,growth inhibition,[6]; at 11.0 µM,-18%
same,growth inhibition,[6]; at 33.0 µM,0%
same,growth inhibition,[6]; at 100.0 µM,92% (active)
same,growth inhibition,[7]; [16],10%
same,growth inhibition,[7]; [17],77% (active)
same,growth inhibition,[7]; at 50.0 µM,89.5% (active)
same,growth inhibition,[8]; at 1.2 µM,13%
same,growth inhibition,[8]; at 3.7 µM,14%
same,growth inhibition,[8]; at 11.0 µM,12%
same,growth inhibition,[8]; at 33.0 µM,37%
same,growth inhibition,[8]; at 100.0 µM,94% (active)
same,growth inhibition,[9]; [16],43%
same,growth inhibition,[9]; [17],87% (active)
same,growth inhibition,[9]; at 50.0 µM,86.4% (active)
same,growth inhibition,[10]; at 1.2 µM,14%
same,growth inhibition,[10]; at 3.7 µM,22%
same,growth inhibition,[10]; [16],44%
same,growth inhibition,[10]; at 11.0 µM,27%
same,growth inhibition,[10]; at 33.0 µM,55%
same,growth inhibition,[10]; [17],88% (active)
same,growth inhibition,[10]; at 50.0 µM,86.7% (active)
same,growth inhibition,[10]; at 100.0 µM,92% (active)
same,growth inhibition,[11]; at 1.2 µM,-20%
same,growth inhibition,[11]; at 3.7 µM,-18%
same,growth inhibition,[11]; at 11.0 µM,-7%
same,growth inhibition,[11]; at 33.0 µM,15%
same,growth inhibition,[11]; at 100.0 µM,94% (active)
